# PubChem BioAssay (NCI)
# “And” between values parts separate entries of the source, which are not always exact repeats. Identical values can stand only once. The panel holds about 83,000 compounds, 20% with a hit somewhere; the sample as a whole holds those more often.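 Single-concentration screen, 48 h exposure, 96-well plates. Endpoint: percent growth. Below 10 = active.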 The source made the active and inactive calls.
# System: MDA-MB-468 breast
# Test: NCI-60 one-dose screen, 48 h (100 = growth as untreated, 0 = no growth, -100 = all killed)
# Settings: 10 µM unless noted
row,Structure (SMILES),growth
1,Clc1nnc2c3ccccc3ccn12,101% (inactive)
2,O=C(c1ccccc1)N(CCCl)C(=O)N(CCCl)C(=O)c1ccccc1,111% (inactive)
3,Cc1ccc(S(=O)(=O)Nc2nc3ccccc3nc2Nc2ccc3nsnc3c2)cc1,27.4% (inactive) and 35.8% (inactive)
4,CC(C)C[C@H]1C(=O)O[C@H](C(C)C)C(=O)N(C)[C@@H](C(C)C)C(=O)O[C@H](C(C)C)C(=O)N(C)[C@@H](C(C)C)C(=O)O[C@H](C(C)C)C(=O)N1C,-7.13% (active)
5,CN1C(=C2C(=O)OC(C)(C)OC2=O)CCC1C(=O)NCc1ccc(Cl)cc1Cl (stereo not given),75% (inactive)
6,O=c1cc(-c2ccccc2)nc(SCc2nc3cc(Cl)c(Cl)cc3[nH]2)[nH]1,116% (inactive)
7,COc1cccc(/C=C/C(=O)c2cc3c(N)c(C(=O)Nc4ccccc4C)sc3nc2C)c1,16.7% (inactive)
8,COc1cc(Nc2ccnc(N3CCN(c4ccnc5cc(Cl)ccc45)CC3)n2)cc(OC)c1,-0.859% (active)
9,CCOC(=O)c1cc(C(=O)c2ccc(OC)c(OC)c2)n2c1ccc1ccc3cccnc3c12,38.5% (inactive)
10,CCOC(=O)C1=C(CCl)N(C)C(=O)NC1c1ccc2c(c1)OCO2 (stereo not given),24.1% (inactive)
11,Cn1ccnc1C(=O)/C=C/c1ccc(CNC(=O)c2c(F)c(F)c(F)c(F)c2F)cc1,26.8% (inactive)
12,COc1cc(-c2nc3ccccc3[nH]2)ccc1OCc1nnc(-c2ccc(Br)cc2)o1,80.5% (inactive)
13,COC(=O)c1sc(-c2ccc(C)cc2)cc1O,99.5% (inactive)
14,Cc1[nH]n(C(N)=S)c(=O)c1N=Nc1ccc(F)c(Cl)c1,154% (inactive)
15,Cc1cccc(N2CCC(=O)NC2=S)c1,100% (inactive)
16,C/C(=C(/C)C1CC1CCN(C(=O)c1ccccn1)S(=O)(=O)c1ccc(C)cc1)C1CCCCC1 (stereo not given),75.7% (inactive)
17,COc1ccc(/C=C(/C(=O)n2cnnn2)c2cc(OC)c(OC)c(OC)c2)cc1,13.6% (inactive)
18,Cc1nc2ccccc2c(C(=O)O)c1O,99.9% (inactive)
19,O=C(Cn1cc(CN2CCCCCC2)nn1)Nc1ccc2c(ccn2Cc2ccccc2)c1,74.9% (inactive)
20,COc1ccc(/C=C(/C)c2ccc3ccc(OC)cc3[o+]2)c(O)c1,67.7% (inactive)

row,Structure (SMILES),growth
1,NC1CCC(C(=O)O)CC1 (stereo not given),99.8% (inactive) and 107% (inactive)
2,Cc1cc(C(C)(C)C)cc(C)c1CC1=NCCN1,93.5% (inactive)
3,NC(N)=N/N=C(/c1ccccc1)c1ccccc1F,29.1% (inactive)
4,Nc1nc2c(c3ncccc13)C(c1cccc(Br)c1)Cc1ncccc1-2 (stereo not given),13.7% (inactive)
5,O=C(Nc1cccnc1Nc1ccc(F)cc1)c1cn(Cc2cccc(Oc3ccccc3)c2)nn1,63.5% (inactive)
6,O=C(Nc1nc2ccccc2s1)Nc1ccc([N+](=O)[O-])cc1Cl,89.9% (inactive)
7,Cc1nc2ccccc2c(/C=C/c2ccc(Cl)cc2)c1C(=O)/C=C/c1ccccc1,12.7% (inactive)
8,COCCNc1ccc2ncc(C#Cc3cncc(C(=O)Nc4ccc(CN5CCN(C)CC5)c(C(F)(F)F)c4)c3)n2n1,-59.9% (active)
9,CCN(CC)CC(O)c1cc(-c2ccc(Cl)cc2)nc2c(C)c(Cl)ccc12 (stereo not given),-88.6% (active)
10,O=C(N/N=C/c1c(Cl)cccc1Cl)c1ccc(C(F)(F)F)nc1Nc1cccc(C(F)(F)F)c1,11.9% (inactive)
11,O=C(O)c1cn(C2CC2)c2cc(N3CCN(C(=O)/C=C/c4ccc(Cl)cc4)CC3)c(F)cc2c1=O,75.5% (inactive)
12,COC(=O)CC1=C(c2ccc([N+](=O)[O-])cc2)CCC1=O,101% (inactive)
13,C=C1CC[C@@H]2[C@](C)(COC(C)=O)[C@H](OC(C)=O)CC[C@@]2(C)[C@@H]1CC(Nc1ccc(S(=O)(=O)Nc2nc(C)cc(C)n2)cc1)C1=CCOC1=O (stereo not given in full),41% (inactive)
14,O=C(NNc1nc2cc(F)ccc2n2c(CO)ccc12)c1cnccn1,-14% (active)
15,COc1cc2c(=O)n(CCN(C)C)c3c4cc5c(cc4ccc3c2cc1OC)OCO5,-66.8% (active)
16,COc1ccc(/C(=C\c2ccccc2)C(=O)O)cc1OC,93.2% (inactive)
17,c1ccc(-c2n(Cc3ccc4ccccc4c3)cc[n+]2Cc2ccc3ccccc3c2)cc1,-65.5% (active)
18,Cc1csc(/N=C(N)/N=C(\N)c2cccc(C#N)c2)n1,101% (inactive)
19,O=C(Nc1cccc(Cl)c1)Nc1nc2ccc([N+](=O)[O-])cc2s1,-29.1% (active)
20,COC(=O)c1cc2c3c(cc(O)c2[nH]1)N(C(=O)C1Cc2cc(OC)c(OC)c(OC)c2N1)CC3CCl (stereo not given),-41.8% (active)
